Shown are actives, neighbours in structure and some others; about 12% of the full set was active somewhere.
G9a block = qHTS Assay for Inhibitors of Histone Lysine Methyltransferase G9a; Histone-lysine N-methyltransferase EHMT2 (Homo sapiens), Q96KQ7; G9a H3K9 monomethylation, AlphaScreen, 2 h; Potency, µM (top dose mostly 102 µM), without a hit: top-dose activity, negative = inhibition, usual class: inhibitors; 8.8% of 350,000 active; note: % is set by controls: 0 for no effect and ±100 for the full control effect; nearly all actives have a fitted effect of over 75% in size
Target sequence (Q96KQ7 913-1193 limits assumed): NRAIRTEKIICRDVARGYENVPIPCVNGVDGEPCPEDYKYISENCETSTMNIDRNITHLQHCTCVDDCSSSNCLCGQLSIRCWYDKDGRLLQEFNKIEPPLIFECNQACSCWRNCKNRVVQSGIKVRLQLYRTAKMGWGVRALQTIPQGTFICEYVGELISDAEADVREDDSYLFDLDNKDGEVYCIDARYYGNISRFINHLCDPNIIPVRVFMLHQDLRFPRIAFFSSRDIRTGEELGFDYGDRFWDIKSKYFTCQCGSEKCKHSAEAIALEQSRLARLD
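Methyltransferase reactions run at room temperature for 2 h (20 nM enzyme, 500 nM biotin-H3K9 peptide, 20 uM SAM) after a 15 min compound preincubation; product detected by AlphaScreen beads and anti-H3K9me1 antibody.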
JMJD2A Tudor = qHTS Assay for Inhibitors of JMJD2A-Tudor Domain; Potency, µM (top dose mostly 114 µM), inactives show top-dose activity change, negative = inhibition, actives largely listed as inhibitors; Lysine-specific demethylase 4A (Homo sapiens), O75164; AID 504339, 2011; AlphaScreen JMJD2A-Tudor / H3K4me3 peptide binding; 4.4% of 390,000 active; note: % is set by controls: 0 for no effect and ±100 for the full control effect; nearly all actives have a fitted effect of over 50% in size
Sfp PPTase inh = qHTS Assay for Inhibitors of Bacillus subtilis Sfp phosphopantetheinyl transferase (PPTase); Biochemical Sfp PPTase activity, qHTS; Potency, µM, for the others: largest response in the series, negative = inhibition, actives largely listed as inhibitors; 3.5% of 310,000 active;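 note: the enzyme is Sfp with the accession as filed and its product quenches rhodamine fluorescence; 0% = enzyme reaction without inhibitor and -100% = no enzyme wells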
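Fluorescence-quenching assay: 15 nM Sfp-PPTase preincubated 15 min at room temperature with compound, then 5 uM rhodamine-CoA and 12.5 uM BHQ-2-labelled YbbR peptide added. Fluorescence (ex 525/em 598 nm) read at start and after 30 min; difference gives rate.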
BAZ2B block = qHTS Assay for Inhibitors of BAZ2B; Potency, µM (top dose mostly 114 µM), for the others: at the highest dose activity change, negative = inhibition, actives largely listed as inhibitors; 4.4% of 360,000 active; AlphaScreen BAZ2B-H3K14Ac peptide displacement; note: % is set by controls: 0 for no effect and ±100 for the full control effect; nearly all actives have a fitted effect of over 60% in size
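Multi-concentration screen (max 110 uM) measuring displacement of acetylated histone H3 peptide from BAZ2B by AlphaScreen, using 50 nM protein, 50 nM peptide and 10 ug/mL streptavidin donor plus Ni-chelate acceptor beads.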
TDP1 inh = qHTS Assay for Inhibitors of Tyrosyl-DNA Phosphodiesterase (TDP1) | Tyrosyl-DNA phosphodiesterase 1 (Homo sapiens), Q9NUW8 | recombinant TDP1, AlphaScreen DNA substrate cleavage | Potency, µM (titrated, usually from 130 µM), inactives show top-dose activity change, negative = inhibition, actives largely listed as inhibitors | 0.28% of 350,000 active; note: % is set by controls: 0 for no effect and ±100 for the full control effect; nearly all actives have a fitted effect of over 40% in size
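Recombinant E. coli-expressed Tdp1 (1 nM) preincubated with compound 15 min at RT, then 5'-biotin/3'-phosphotyrosine-FITC DNA substrate (15 nM) added for 5 min. AlphaScreen beads (10 ug/ml) added, 10 min RT; tyrosine-FITC cleavage read as signal loss.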
HP1b chromo inh = HTS for Inhibitors of HP1-beta Chromodomain Interactions with Methylated Histone Tails; AlphaScreen HP1-beta / biotin-H3K9me3 peptide binding; AID 540317, 2011; 0.56% of 390,000 active; Chromobox protein homolog 1 (Homo sapiens), P83916; Potency, µM (titrated, usually from 114 µM), for the others: at the highest dose activity change, negative = inhibition, most hits filed as inhibitors; note: nearly all actives have a fitted effect of over 70% in size
Target sequence (P83916 whole entry, looked up): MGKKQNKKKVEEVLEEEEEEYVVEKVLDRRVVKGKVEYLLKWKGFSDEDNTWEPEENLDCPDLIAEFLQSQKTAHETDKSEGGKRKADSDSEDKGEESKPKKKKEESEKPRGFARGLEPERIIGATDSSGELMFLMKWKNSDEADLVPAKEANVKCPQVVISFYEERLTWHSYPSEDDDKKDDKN
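AlphaScreen: HP1-beta (50 nM) preformed 30 min with biotin-H3(1-18)K9me3 peptide (50 nM) in PBS pH 7.4, 0.01% Tween-20. Compound added for 30 min at RT, then streptavidin donor/nickel chelate acceptor beads (10 ug/mL) for 30 min.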
Numbers without * were called inactive; u = inconclusive; x = not tested or not shown; [ ] = dose if it differs, or a comment. Calls come from the whole dose curve; as a rule, active = well fitted curve in the direction sought with a large enough effect; inconclusive = small, poorly fitted or top-dose-only effect, or another doubt; inactive = no such curve, though single readings can be large; an effect the other way counts as inactive or inconclusive. Potency is the fitted concentration of half-maximal effect.

SMILES	G9a block	JMJD2A Tudor	Sfp PPTase inh	BAZ2B block	TDP1 inh	HP1b chromo inh
O=C1Nc2ccc(Br)cc2/C1=N\N=C\C1=C(N2CCOCC2)C(=C/c2ccccc2)/CC1	x	3.2µM*	x	x	x	5µM*
O=C(O)/C=C\C(=O)NNC(=O)c1cc(-c2ccccc2)n[nH]1	x	25µM*	50µM*	28µM*	u	20%
COc1ccccc1NC(=O)c1sc2nc(C)c(C(=O)Nc3ccc(C)cc3C)c(-c3cccs3)c2c1N	-26%[59 µM]	5%	x	2%	-2%	32%
COc1ccc(C(=O)N2CCC3(CCN(Cc4ccccc4OC)CC3)CC2)cc1	-2%[12.7 µM]	x	27%	x	x	x
Cc1ccc2nc(-c3ccc(NC(=O)COC(=O)c4cncc(Br)c4)cc3)sc2c1	25µM*	-5%	-10%	-5%	8%	12%
O=C(CCCN1C(=O)/C(=C/c2ccccc2OC(F)F)SC1=S)Nc1cccnc1	x	18µM*	x	x	6%	-23%
C=CCn1c(-c2ccoc2C)n[nH]c1=S	u	-1%	4%	u	5%	12%
COc1ccc(-c2sc3cc(OC)c(OC)cc3c2C#CCO)cc1	x	20µM*	x	x	-2%	24%
COc1ccccc1-c1nc(-c2ccccc2)[nH]c(=O)c1C#N	-8%	u	23%	-3%	-3%	u
COc1ccc2nc3cc(Cl)ccc3c(Nc3ccc(O)c(CN4CCN(C)CC4)c3)c2c1	x	32µM*	x	x	x	16µM*
COC(=O)CCN1CCC2CC1c1cc(-c3cccc(C)c3)ccc12 (configuration not stated)	x	-19%	x	x	x	20%
COc1cccc(CNc2sc3c(c2C(=O)Nc2ccc(OC)cc2OC)CCC3)c1	13µM*	u	x	-18%	7%	u
C=CCn1c(-c2ccc(=O)n(Cc3ccccc3)c2)n[nH]c1=S	18µM*	x	-3%	-23%	-7%	x
CCOC(=O)CSc1nnc(NCC(=O)OC)c(=O)[nH]1	u	-16%	56µM*	11%	4%	7%
CCOc1ccc(/C=C/C(=O)Nc2sc3c(c2C(=O)OC)C(C(=O)OC)CC3)cc1 (configuration not stated)	1.1µM*	56µM*	x	u	-13%[12.3 µM]	u
CSCC[C@H](NC(=O)[C@H](CC(C)C)NC(=O)[C@@H]1CCCN1C(=O)[C@H](Cc1ccccc1)NC(=O)[C@H](Cc1ccccc1)NC(=O)[C@@H]1CCC(=O)N1)C(N)=O	x	x	-17%	x	7%	x
NC1=NC(=O)S/C1=C\c1ccc(F)cc1	14%	-10%	3%	-9%	-2%	19%
Cc1ccc(NC(=O)CN(C)CC(=O)Nc2ccc(N3CCOCC3)cc2)c([N+](=O)[O-])c1	u	-19%	-3%	-6%	3%	-15%
COc1ccc2cc(C#N)c(SCC(=O)N3CCCC3)nc2c1	25%[59 µM]	-3%	-7%	-1%	7%	41%
C=CCSc1nc2ccccc2n1C(=O)/C=C/c1ccc(OC)c(OC)c1	x	0%	28µM*	5%	0%	9%
c1ccc(-c2nc(-c3cccc4ccccc34)c(Nc3ccc4ccccc4c3)o2)cc1	x	x	0%	x	9%	x
O=c1c2c3nc4ccccc4nc3n(-c3ccc4c(c3)OCCO4)c2ncn1CC1CCCO1 (configuration not stated)	6%	x	-8%	-6%	4%	x
O=C(C[n+]1ccccc1)N/N=C/c1cc(Br)cc(Br)c1O	-12%	22µM*	3%	10µM*	x	27%
CC1=C(C(=O)Nc2cccc(C(F)(F)F)c2)C2(CCCCC2)OC1=O	-6%[59 µM]	-18%	x	-9%	1%	9%
Cc1csc(NC(=O)c2nc3nc(C)cc(C)n3n2)n1	u	79µM*	-16%	u	6%	4%
SMILES	G9a block	JMJD2A Tudor	Sfp PPTase inh	BAZ2B block	TDP1 inh	HP1b chromo inh
O=C(Nc1ccc2snnc2c1)Nc1cccc2ccccc12	50µM*	-3%[11.4 µM]	-28%	-5%	0%	-20%
O=C(NNC(=O)c1ccccc1F)c1cccc(S(=O)(=O)N2CCc3ccccc32)c1	x	-28%	x	x	0%	23%
Cc1cc(C(=O)COc2cc(F)ccc2[N+](=O)[O-])c(C)n1C1CC1	35µM*	u	4%	u	10%	-7%
CCN1CCN(c2nc(NCCO)c3ccccc3n2)CC1	40µM*	-12%	-3%	-11%	4%	23%
CCOC(=O)C1=C(Cc2ccc(Cl)cc2)C(=O)c2ccccc2C1=O	2.5µM*	35µM*	3.5µM*	22µM*	5%	20µM*
O=C(OCC#CCSc1nnc(-c2cccc3ccccc23)o1)c1ccccc1F	x	39%	x	x	-11%	x
Brc1cccc(OCCN2CCc3ccccc3C2)c1	x	14%	-2%	-3%	3%	82%
Cc1onc(-c2ccccc2Cl)c1C(=O)N1CCN(C)CC1	21%	-14%	-8%	3%	-10%	-13%
COC(=O)C(NNc1ccc(F)cc1)(NC(=O)c1ccccc1)C(F)(F)F (configuration not stated)	25µM*	-17%	7%	-4%	8%	24%
CC(=O)c1c(C)n(-c2cccc(C)c2)c2ccc(OC(=O)COc3ccccc3)cc12	-24%[59 µM]	-12%	x	0%	x	62%
c1ccc2sc(N3CCCN(Cc4nc(-c5cnccn5)no4)CC3)nc2c1	-31%	-3%	7%	1%	6%	51%
O=C(C1CC1)N1CCc2cc(Br)cc(S(=O)(=O)Nc3ccc(C(F)(F)F)cc3)c21	0%[59 µM]	-15%	x	-17%	6%	19%
COCCCNC(=S)NNC(=S)Nc1ccc(F)cc1F	2.5µM*	1.6µM*	79µM*	u	4%	-13%
